The full ranking holds about 110,000 compounds; the median of “z-score” is about -0.1, and the highest 2% start at about 2. For the sample, the highest values were picked, then their nearest neighbours and some compounds at random. The source made the active and inactive calls.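 Rule for the calls: active = z-score in the third read window above 3 or below -3; inactive = the rest.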

For the assay, the target named is Metabotropic glutamate receptor 8 (Rattus norvegicus) (UniProt P70579). The experiment in a line: rat mGluR8 modulators via GIRK flux, primary screen, cell-based, thallium flux, HTS (AID 488969). Particulars: HEK293 rat mGluR8, GIRK (G protein-gated inwardly rectifying potassium channel) thallium flux, FluoZin2; at 10 µM; stronger effect = higher value; submaximal glutamate (EC20) added with thallium.
Metabotropic glutamate receptor 8 (Rattus norvegicus), sequence (P70579 whole entry, looked up): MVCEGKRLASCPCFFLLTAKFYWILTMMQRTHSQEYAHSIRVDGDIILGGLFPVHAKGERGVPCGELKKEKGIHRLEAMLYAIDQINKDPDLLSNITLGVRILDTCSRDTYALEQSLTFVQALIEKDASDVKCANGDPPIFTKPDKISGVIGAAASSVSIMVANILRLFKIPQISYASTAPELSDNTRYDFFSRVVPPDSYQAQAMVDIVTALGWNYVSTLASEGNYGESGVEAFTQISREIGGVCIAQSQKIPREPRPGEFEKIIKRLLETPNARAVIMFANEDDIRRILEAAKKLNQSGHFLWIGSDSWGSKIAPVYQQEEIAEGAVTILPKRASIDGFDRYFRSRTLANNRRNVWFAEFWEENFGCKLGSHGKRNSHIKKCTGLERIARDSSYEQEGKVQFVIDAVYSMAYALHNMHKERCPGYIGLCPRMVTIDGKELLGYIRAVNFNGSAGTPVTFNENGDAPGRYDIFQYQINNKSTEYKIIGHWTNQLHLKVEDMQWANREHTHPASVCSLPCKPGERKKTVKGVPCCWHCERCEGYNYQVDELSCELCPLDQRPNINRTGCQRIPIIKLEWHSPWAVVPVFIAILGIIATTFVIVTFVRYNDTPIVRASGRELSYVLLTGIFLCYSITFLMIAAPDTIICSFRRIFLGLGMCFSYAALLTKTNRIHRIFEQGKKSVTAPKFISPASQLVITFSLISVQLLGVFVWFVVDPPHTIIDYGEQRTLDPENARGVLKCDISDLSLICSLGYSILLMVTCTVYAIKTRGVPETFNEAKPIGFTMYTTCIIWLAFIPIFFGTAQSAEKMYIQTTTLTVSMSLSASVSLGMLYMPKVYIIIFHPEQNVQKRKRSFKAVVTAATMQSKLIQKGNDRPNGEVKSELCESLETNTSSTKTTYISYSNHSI
`CCCN(CCC)CCNC(=O)c1cc2c(=O)n(C)c3ccccc3c2n1C` gave a z-score of 1.86.

Regarding `Cc1c(C(=O)Oc2ccc(F)cc2)sc2ncn(Cc3cccc(F)c3)c(=O)c12`, the z-score was -0.113.

In the case of `CCCOc1ccc(C2=NNC(c3cccs3)=Nc3ccc(OC)cc32)cc1`, the z-score came out at -0.471.

With `COc1cc(C)c(S(=O)(=O)N2CCOCC2)cc1C(C)C`, the z-score was 0.397.

With `Cc1cccc(NC(=S)NC(=O)CCc2ccccc2)c1C`, the z-score was 0.747.

Take `COC(=O)c1cc(NC(=O)c2c(Cl)cnn2C)cc(C(=O)OC)c1`: the z-score came out at -0.191.

Compound `CC(C)C(=O)NCCc1nc2ccccc2n1C` yielded a z-score of 0.0935.

Consider `CC1=NN(c2ccccc2)C(=O)C1N=Nc1ccccc1` (stereo not given), for which the z-score came out at 0.244.

As to `CCOC(=O)c1c(C)n(C)c2ccc(O)c(CN3CCC(C)CC3)c12`, the z-score is 3.63 (active).

The compound `CCc1ccc(Nc2nnc(SCn3nnc4ccccc4c3=O)s2)cc1` returned a z-score of -0.292.

`Cc1ccc(NC(=O)N2CCC(C(=O)NCc3ccccc3)CC2)cc1` returned a z-score of -0.545.

In turn, `O=C(CSc1ncccn1)Nc1ccc(N2CCOCC2)cc1` had a z-score of -0.202.

Turning to `COc1ccc(CCN2C(=O)C(Oc3ccccc3C)C2c2ccc3c(c2)OCO3)cc1` (stereo not given), the z-score is -0.223.

Take `CC(C)NC(=S)Nc1cccc2cnccc12`: the z-score worked out at -0.271.

For `CCC1CCCCN1CCn1c(=S)[nH]c2cc(OC)c(OC)cc2c1=O` (stereo not given), the z-score amounted to 2.07.

In the case of `CC(=O)c1ccc(NC(=S)N2CC(C)CC(C)C2)cc1` (stereo not given), the z-score came to -0.208.

In the case of `C=CCn1c(NCCc2ccccc2)nc2c1c(=O)n(C)c(=O)n2C`, the z-score amounted to 0.0292.

Consider `Clc1ccccc1CSc1nc2ccncc2[nH]1`, for which the z-score turned out to be 0.533.

For the compound `CCC1(C)Cc2c(sc3[nH]c(=S)n(Cc4ccccc4)c(=O)c23)CO1` (stereo not given), the z-score was 8.14 (active).

Consider `Cc1cc(C)n(-c2nc3ccccc3c(=O)n2OCC(N)=O)n1`, for which the z-score was -0.254.

In turn, `Cc1nc2c(-c3ccc(F)cc3)c(C)nn2c(C)c1CCC(=O)N1CCN(c2ccccc2)CC1` gave a z-score of -0.81.

The compound `O=C(NC(=S)NC1CCCCCCCCCCC1)c1cccnc1` registered a z-score of -0.0629.

In the case of `COc1ccc(N2CCN(C(=O)NC34CC5CC(CC(C5)C3)C4)CC2)cc1`, the z-score is -0.0964.

As to `O=C(O)c1ccc2c(c1)ncn2C1CCCCCC1`, the z-score was 0.321.

Consider `CCCn1c(C)cc(/C=C(\C#N)C(=O)OCC(=O)Nc2ccc(OC)c(Cl)c2)c1C`, for which the z-score came to -0.243.

As for `Cc1ccccc1NC(=S)NC(=O)c1cc(-c2ccccc2)nc2ccccc12`, the z-score was 7.41 (active).

On to `Clc1ccc(N=c2ssnc2Cl)cc1`, for which the z-score was -0.0573.

As for `COc1ccc(Cl)cc1NC(=O)c1ccco1`, the z-score was -0.426.

For the compound `COC(=O)c1c(NC(=O)COC(=O)c2ccc(C)s2)sc2c1CCCCC2`, the z-score came to 0.122.

For `O=C(OCC(=O)N1CCc2ccccc21)c1cccc(S(=O)(=O)N2CCCc3ccccc32)c1`, the z-score was -0.134.

Consider `CCOc1ccc(N2C(=O)c3ccccc3C2O)cc1` (stereo not given), for which the z-score is 8.14 (active).

For the compound `CCOc1ccc(OCCSc2nc3ccccc3c(=O)[nH]2)cc1`, the z-score was -0.398.

`CCN(CC)c1ccc(NC(=O)CSc2nc3ccccc3c(=O)[nH]2)cc1` gave a z-score of -0.106.

Consider `Cn1c(SCC(=O)NCc2ccc3c(c2)OCO3)nnc1-c1c[nH]c2ccccc12`, for which the z-score is -0.821.

With `CCNC(=S)N/N=C/c1cccc(C)c1`, the z-score was 0.00977.

`COc1ccc(NC(=O)C(=O)N/N=C/c2cc(C)n(-c3cccc(Cl)c3Cl)c2C)c(OC)c1`: the z-score stood at -0.134.

As to `Cc1ccc(N=Nc2ccc(O)c3ncccc23)cc1`, the z-score was 2.05.

As to `CCC(C)(C)NC(=O)C(c1ccc(F)cc1)N(Cc1ccco1)C(=O)c1cnccn1` (stereo not given), the z-score was 3.05 (active).

`CCn1c2ccccc2c2cc(/C=N/n3cnnc3)ccc21` displayed a z-score of -1.04.

The compound `COc1ccc(/C=C2\NC(=S)N(CC3CCCO3)C2=O)c(OC)c1` (stereo not given) returned a z-score of 0.39.

On to `COc1cccc(NC(=S)N/N=C2/CCCCc3ccccc32)c1`, for which the z-score was 8.28 (active).

As for `COC(=O)Nc1nc(C)c(C(=O)N(C)C)s1`, the z-score is 4.58 (active).

The compound `O=c1oc2cc(OCc3ccc(F)cc3F)ccc2cc1-c1ccc2ccccc2n1` yielded a z-score of -0.209.

The compound `CCCCNC(=S)Nc1ccccc1F` registered a z-score of 0.54.

As for `S=C(Nc1ccc(Oc2ccccc2)cc1)NC1CCCC1`, the z-score was 7.92 (active).

Consider `Cc1ccc(OCC(O)Cn2c3ccccc3c3ccccc32)cc1` (stereo not given), for which the z-score was -0.222.

Regarding `CN(C)C(CNC(=O)CCCc1c[nH]c2ccccc12)c1ccco1` (stereo not given), the z-score is -0.0945.

On to `Cc1n[nH]c(C)c1S(=O)(=O)N(CC(=O)Nc1ccc2c(c1)OCCO2)c1ccc(C(C)C)cc1`, for which the z-score was found to be -0.193.

`CCOC(=O)c1c(C)nc2c(c1-c1ccc(Cl)cc1)C(=O)CC(C)(C)C2` returned a z-score of -1.24.

Consider `O=S(=O)(Nc1cccnc1)c1cc(Cl)ccc1Cl`, for which the z-score was -0.00571.

The compound `COC(=O)c1ccc(C(C(=O)NCc2ccccc2)N(Cc2ccco2)C(=O)c2cnccn2)cc1` (stereo not given) showed a z-score of 0.053.

For the compound `COc1ccccc1CC(=O)N(CCC#N)CCC#N`, the z-score is -0.512.

With `O=C(CSc1ncn[nH]1)Nc1nc(-c2ccccc2)cs1`, the z-score was 0.0129.

In turn, `O=S(=O)(c1ccc2ccccc2c1)N1CCC(c2nc(-c3ccncc3)no2)CC1` showed a z-score of 0.107.

Take `S=c1[nH]ccn1-c1cccc(Cl)c1`: the z-score is 2.29.

Take `N=c1sccn1CC(=O)Nc1cccc2ccccc12`: the z-score is -0.00239.

In turn, `N=c1c2c(ncn1Cc1ccco1)Oc1c(ccc3ccccc13)C2c1ccccc1` (stereo not given) gave a z-score of 0.538.

`COCCCNCCCOc1ccc(C)cc1Br` registered a z-score of -0.00352.

Turning to `O=C1CN=C(Nc2ccc(Cl)cc2)N1c1ccccc1`, the z-score came out at -0.0445.

Regarding `O=C(NCc1ccco1)c1ccc(COc2cc(Cl)ccc2Cl)cc1`, the z-score was found to be 0.104.

Take `Cc1cccc(N=c2oc3cc(O)ccc3cc2C(N)=O)c1`: the z-score is 0.0144.

For the compound `Cc1ccccc1Cn1c(=N)n(CC(=O)c2ccco2)c2ccccc21`, the z-score amounted to 2.17.

The compound `N#Cc1c(/N=C/c2cc3ccccc3s2)sc2c1CCC2` registered a z-score of -0.0332.

Compound `N=c1c2c(-c3ccccc3)c(-c3ccccc3)n(Cc3ccccc3)c2ncn1CCO` came in with a z-score of 0.392.

As to `S=C(NN=C1CCCCCC1)Nc1ccc(Cl)cc1`, the z-score is 9.7 (active).

In turn, `O=c1c2ccccc2[nH]c(=S)n1CCCN1CCOCC1` returned a z-score of 0.0674.

Consider `CCCCOc1ccc(CONS(=O)(=O)c2ccc(NC(C)=O)cc2)cc1Cl`, for which the z-score was -0.176.

In the case of `Clc1ccc(CSc2nnc(-c3ccccn3)n2Cc2ccco2)c(Cl)c1`, the z-score stood at 0.104.

`O=c1cc(NCc2ccco2)c2ccccc2o1`: the z-score was -0.304.

Compound `O=C(CSc1nnnn1-c1cccnc1)Nc1ccc(OCc2ccccc2)cc1` had a z-score of -0.183.

Consider `CC(=O)NC(=S)Nc1ccc(NC(=O)COc2ccc(Cl)cc2Cl)cc1`, for which the z-score came to -0.0173.

`O=C(NC(=S)Nc1ccccc1N1CCCCC1)c1ccc(-c2cccc([N+](=O)[O-])c2)o1` yielded a z-score of 0.681.

`CC(C)C[C@H](NC(=O)NCCc1ccc(Cl)cc1)C(=O)O` yielded a z-score of 2.58.

The compound `CCCn1c(-c2ccc(F)cc2)cnc1SCC(=O)O` showed a z-score of -0.678.

For `O=C(NC1CCCCC1)C12CC3CC(C1)CC(n1cncn1)(C3)C2`, the z-score is -0.163.

`Brc1ccc2[nH]c3c(N4CCc5ccccc5C4)ncnc3c2c1` came in with a z-score of -0.00372.

Consider `CC(C)c1ccccc1NC(=O)COC(=O)/C=C/c1cccc([N+](=O)[O-])c1`, for which the z-score was 5.9 (active).

In the case of `CC(C)CN(/C=N/c1sc2c(c1C#N)CCCCC2)CC(C)C`, the z-score stood at 2.9.

For `CC(C)(C)C(=O)NC1(C(F)(F)F)N=C2SCCN2C1=O` (stereo not given), the z-score was -0.137.

In turn, `CCSc1nnc(NC(=O)c2cccc3ccccc23)s1` showed a z-score of -0.316.

For the compound `c1cn(C23CC4CC(CC(C4)C2)C3)cn1`, the z-score is 4.17 (active).

As to `CCN(C(=O)CCN1C(=O)c2ccccc2C1=O)C1CCCCC1`, the z-score came to 0.156.

In turn, `CC(C)OC(=O)CSc1nnc(SCc2cccc3ccccc23)s1` showed a z-score of -0.157.

Compound `COc1ccc(C2=CC(=O)OC3(CCCCC3)O2)cc1` registered a z-score of -2.37.

`CCc1ccc2nc(Nc3nc(COC)cc(=O)[nH]3)nc(C)c2c1` registered a z-score of 2.69.

For `O=C(Cc1cccs1)Nc1ccc(Cl)cc1`, the z-score amounted to 0.318.

`O=C(OCc1ccc([N+](=O)[O-])cc1)c1ccc(N2CCCC2)c([N+](=O)[O-])c1` showed a z-score of 0.344.

`S=c1[nH]nc(Cc2ccccc2)n1-c1ccccc1` came in with a z-score of 0.938.

For `COc1ccc(C(=O)NC(=S)NNC(=O)CCc2ccccc2)cc1`, the z-score is 3.38 (active).

With `Cn1c(Cc2csc(N)n2)nnc1SCC(=O)NCc1ccccc1`, the z-score came to 0.898.

Compound `CCn1c(-c2csc3ccccc23)n[nH]c1=S` came in with a z-score of -0.273.

Consider `COc1ccc(-c2cc(-c3ccc(F)cc3)nc(N3CCN(C)CC3)n2)cc1`, for which the z-score was 0.083.

On to `CC(=O)N1CCN(S(=O)(=O)c2ccc(S(=O)(=O)NC3CC3)cc2)CC1`, for which the z-score was 2.05.

Compound `Cc1cc(C(=O)NNC(=S)NC(C)c2ccccc2)cs1` (stereo not given) showed a z-score of -0.281.

The compound `CCN(CC)CCNC(=O)c1c(C)oc2cc(Br)c(OC)cc12` registered a z-score of -0.44.

Compound `COc1ccccc1C(=O)Nc1ccc2c(c1)OCO2` registered a z-score of 0.246.

`N#Cc1c(N2CCN(C(=O)c3ccccc3Cl)CC2)nc(-c2ccccc2)c2c1CCCC2` returned a z-score of -0.453.

In turn, `O=C(Nc1ccc(F)cc1F)c1ccc(-n2cncn2)nc1` yielded a z-score of -0.0309.

`COc1ccccc1NC(=O)NCc1ccc2c(c1)OCO2` had a z-score of 0.532.

In turn, `CCNc1nc(NCC)nc(C(=O)Nc2ccccc2)n1` yielded a z-score of -0.0479.

The compound `C=C(C)C1CC=C(C)/C(=N\NC(=S)Nc2ccc(C)cc2)C1` (stereo not given) showed a z-score of 0.799.

Take `O=C(Nc1ccc2oc(-c3cccnc3)nc2c1)c1ccco1`: the z-score came out at -0.851.

Take `CC(C)CCOP(=O)(c1ccccc1)c1ccccc1`: the z-score is -2.77.

On to `Cc1cc2[nH]c(=O)c3ccccc3n2n1`, for which the z-score was 4.8 (active).

Consider `Cc1ccc(S(=O)(=O)NCCSCc2ccccc2)cc1`, for which the z-score is -0.24.

`CCOc1ccc(OCC)c(NC(=O)C2CCN(S(=O)(=O)c3cccc4nonc34)CC2)c1` registered a z-score of 0.0264.

For `CC(C)CCn1c(O)c(N=Nc2ccccn2)c2ccccc21`, the z-score came out at 1.19.

Turning to `CCOC(=O)CSC1=C(C#N)C(=O)NC(c2ccc(OC)c(OC)c2)S1` (stereo not given), the z-score was 6.39 (active).

On to `CCNC(=S)Nc1cc(Cl)ccc1Oc1ccccc1`, for which the z-score came out at 0.269.

On to `Cc1ccsc1/C=N/NC(=O)c1sccc1C`, for which the z-score was 5.91 (active).

Compound `CCc1cc2c(=O)[nH]c(Cc3ccccc3)nc2s1` gave a z-score of -0.371.

For `N#Cc1nc(COc2ccccc2)oc1N1CCN(c2cccc(Cl)c2)CC1`, the z-score was 3.31 (active).

Compound `CC(=O)c1cccc(NC(=S)NC(=O)c2ccccc2Cl)c1` returned a z-score of 1.17.

`CCCn1c(SCc2nc(-c3cccs3)no2)nnc1-c1ccncc1` gave a z-score of 0.141.

In the case of `COc1ccc2cc(C(=O)Nc3ccc(F)cc3)sc(=O)c2c1OC`, the z-score is 0.534.
